The source of these data is PubChem BioAssay (NCI).

Compounds without any hit were thinned out: in the full panel of roughly 83,000, 20% have a hit.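 Compound tested at a single concentration for 48 hours in 96-well plates; a percent growth value below 10 was scored as active.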 Values without a mark were called inactive. Activity calls are given as the source filed them.

Among the test systems are DU-145 prostate; K-562 leukemia; MALME-3M melanoma; MDA-MB-231 breast; RXF 393 renal; SF-268 CNS; SF-295 CNS; SF-539 CNS; UACC-257 melanoma; M14 melanoma; HCT-15 colon; HT29 colon; SNB-75 CNS; SNB-19 CNS; U251 CNS; PC-3 prostate; SK-MEL-5 melanoma; UACC-62 melanoma; LOX IMVI melanoma; SK-MEL-28 melanoma.
Test in all cases: NCI-60 one-dose screen, 48 h (100 = growth as untreated, 0 = no growth, -100 = all killed)
What all share (details): 10 µM unless noted

With `O=[N+]([O-])c1ccc(N/N=C(/C(=N/Nc2ccc([N+](=O)[O-])cc2)c2ccccc2)c2ccccc2)cc1`, the growth in the experiment with DU-145 prostate was 9.75% (active); with K-562 leukemia, 84.4%; with MALME-3M melanoma, 100%; in the experiment with MDA-MB-231 breast, 81.9%; in the experiment with RXF 393 renal, 62.8%; in the experiment with SF-268 CNS, 104%. The growth in the experiment with SF-295 CNS is 69.3%; with SF-539 CNS, 94.2%; in the experiment on UACC-257 melanoma, 98.9%; in the experiment on M14 melanoma, 80.2%; in the experiment on HCT-15 colon, 16.9%; with HT29 colon, 16.4%. The growth in the experiment on SNB-75 CNS was 90.3%; in the experiment on SNB-19 CNS, 93.3%; with U251 CNS it was 53.4%; in the experiment on PC-3 prostate, 82%; with SK-MEL-5 melanoma, 86.3%; with UACC-62 melanoma, 78.6%. The growth with LOX IMVI melanoma is 61%; with SK-MEL-28 melanoma, 121%.

As to `Cc1ccc(/C=N/Nc2nc(Nc3ccccc3)nc(-n3nc(C)cc3C)n2)cc1`, the growth in the experiment on DU-145 prostate is 40.9%; with K-562 leukemia, 37.1%; with MALME-3M melanoma, 80.8%; with MDA-MB-231 breast, 51.6%; with RXF 393 renal, 55.9%; in the experiment on SF-268 CNS, 44%. For the same compound, the growth in the experiment on SF-295 CNS was -40.7% (active); in the experiment with SF-539 CNS it was 56.5%; in the experiment with UACC-257 melanoma, 54.2%; in the experiment on M14 melanoma, 42.9%; with HCT-15 colon it was 25.2%; in the experiment on HT29 colon it was 32.7%. Besides, the growth with SNB-75 CNS was 83.4%; in the experiment on SNB-19 CNS, 74.4%; in the experiment on U251 CNS, 33.8%; with PC-3 prostate it was 31.1%; in the experiment on SK-MEL-5 melanoma it was -12.6% (active); in the experiment with UACC-62 melanoma, 44.9%. The growth in the experiment with LOX IMVI melanoma was 32.6%; in the experiment on SK-MEL-28 melanoma it was 68.6%.

On to `CCC(=C(c1ccc(OCCN2CCCC2)cc1)c1ccc(OCCN2CCCC2)cc1)c1ccc(Cl)cc1`, for which the growth was 26.4% in the experiment on DU-145 prostate; -21.2% (active) in the experiment with K-562 leukemia; -82.1% (active) in the experiment on MALME-3M melanoma; -70.9% (active) with MDA-MB-231 breast; 13.7% in the experiment with RXF 393 renal; 49.8% with SF-268 CNS. Further, the growth is -61.9% (active) in the experiment on SF-295 CNS; -88.4% (active) in the experiment on SF-539 CNS; -58% (active) in the experiment on UACC-257 melanoma; -75% (active) in the experiment on M14 melanoma; -70.5% (active) in the experiment on HCT-15 colon; -49.9% (active) with HT29 colon. Besides, the growth is -58.2% (active) in the experiment with SNB-75 CNS; -19% (active) in the experiment on SNB-19 CNS; -77.4% (active) with U251 CNS; -7.15% (active) with PC-3 prostate; -83.4% (active) in the experiment with SK-MEL-5 melanoma; -46.9% (active) with UACC-62 melanoma. Besides, the growth is -90.3% (active) in the experiment with LOX IMVI melanoma and -81.7% (active) in the experiment with SK-MEL-28 melanoma.

With `COC(=O)CCC(=O)C(=O)OC`, the growth was 10.6% [10 mM] in the experiment on DU-145 prostate; 7.9% [10 mM] (active) in the experiment on K-562 leukemia; 42.4% [10 mM] in the experiment on MALME-3M melanoma; 35.5% [10 mM] in the experiment with MDA-MB-231 breast; -8.87% [10 mM] (active) with RXF 393 renal; -10.3% [10 mM] (active) in the experiment on SF-268 CNS. The growth in the experiment on SF-295 CNS was 30.2% [10 mM]; in the experiment on SF-539 CNS, 4.1% [10 mM] (active); in the experiment with UACC-257 melanoma it was -15.1% [10 mM] (active); in the experiment with M14 melanoma it was 7.27% [10 mM] (active); with HCT-15 colon, 16.6% [10 mM]; with HT29 colon it was -9.41% [10 mM] (active). Also, the growth is 19% [10 mM] with SNB-75 CNS; 12.6% [10 mM] in the experiment with SNB-19 CNS; 3.32% [10 mM] (active) in the experiment on U251 CNS; -5.82% [10 mM] (active) in the experiment on PC-3 prostate; 64% [10 mM] in the experiment with SK-MEL-5 melanoma; -52.8% [10 mM] (active) in the experiment on UACC-62 melanoma. The growth with LOX IMVI melanoma is -19.9% [10 mM] (active); in the experiment with SK-MEL-28 melanoma, -1.85% [10 mM] (active).

Take `COc1ccc(C(=O)Nc2ncc(Cc3cccc(Cl)c3)s2)cc1OC`: the growth in the experiment with DU-145 prostate was 30.5%; in the experiment on K-562 leukemia it was 11.6%; in the experiment with MALME-3M melanoma, 47.6%; with MDA-MB-231 breast, 39.1%; with RXF 393 renal it was -7.25% (active); in the experiment on SF-268 CNS, 50.8%. The growth was 6.3% (active) in the experiment on SF-295 CNS; -12.3% (active) in the experiment with SF-539 CNS; 23.1% in the experiment on UACC-257 melanoma; 8.45% (active) in the experiment on M14 melanoma; 23.4% in the experiment with HCT-15 colon; 9.89% (active) in the experiment on HT29 colon. Also, the growth is 19.8% with SNB-75 CNS; 34.2% in the experiment with SNB-19 CNS; 28.4% in the experiment on U251 CNS; 27.4% in the experiment with PC-3 prostate; -25.9% (active) in the experiment with SK-MEL-5 melanoma; 10.6% in the experiment with UACC-62 melanoma. The growth in the experiment with LOX IMVI melanoma was 7.25% (active); in the experiment on SK-MEL-28 melanoma it was 10.9%.

With `CCC(C)N(c1ccc(Cl)cc1)c1nc(-c2ccc(Br)cc2)cs1` (stereo not given), the growth in the experiment on DU-145 prostate is 108%; in the experiment with K-562 leukemia, 92.4%; in the experiment on MALME-3M melanoma, 97.5%; with MDA-MB-231 breast, 88.6%; with RXF 393 renal, 121%; in the experiment with SF-268 CNS, 97.1%. Further, the growth in the experiment on SF-295 CNS was 105%; in the experiment with SF-539 CNS, 101%; in the experiment on UACC-257 melanoma, 103%; with M14 melanoma, 95.6%; in the experiment with HCT-15 colon, 97.7%; with HT29 colon, 106%. Besides, the growth in the experiment on SNB-75 CNS was 102%; in the experiment with SNB-19 CNS, 105%; in the experiment on U251 CNS, 98%; in the experiment with PC-3 prostate, 99.9%; with SK-MEL-5 melanoma, 104%; in the experiment with UACC-62 melanoma it was 87.2%. Also, the figures for the growth in the experiment with LOX IMVI melanoma and in the experiment with SK-MEL-28 melanoma were 93.3% and 111%, respectively.

As for `CCNc1cc(-c2cccc(OC(F)(F)F)c2)nc2ccc(N3CCCC3)cc12`, the growth with DU-145 prostate was 28.6%; with K-562 leukemia, 4.34% (active); with MALME-3M melanoma, -32.2% (active); in the experiment with MDA-MB-231 breast, 15.3%; in the experiment with RXF 393 renal it was 33.7%; with SF-268 CNS, 48.8%. The growth with SF-295 CNS was 23.6%; with SF-539 CNS, 48.9%; in the experiment on UACC-257 melanoma, 11.1%; in the experiment with M14 melanoma, 7.92% (active); in the experiment with HCT-15 colon, 4.85% (active); with HT29 colon, 4.79% (active). Besides, the growth is 82.3% with SNB-75 CNS; 27% with SNB-19 CNS; -68.3% (active) in the experiment with U251 CNS; 15.1% in the experiment on PC-3 prostate; -64.3% (active) in the experiment on SK-MEL-5 melanoma; 50.7% in the experiment on UACC-62 melanoma. Also, the growth with LOX IMVI melanoma is 11.3%; in the experiment with SK-MEL-28 melanoma, 30.6%.
